Bioassay records (PubChem)
G9a inh – G9a (human) methyltransferase inhibition | hit rate 8.8% among 350,000 | Q96KQ7 | Potency, µM (top dose mostly 102 µM), for inactives: at the highest dose activity, negative = inhibition, usual class: inhibitors | G9a H3K9 monomethylation, AlphaScreen, 2 h; note: potency is the fitted concentration of half-maximal effect; % is set by controls: 0 for no effect and ±100 for the full control effect; nearly all actives have a fitted effect of over 75% in size
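Readings reflect AlphaScreen signal from monomethyl-H3K9 antibody detection. HMT at 20 nM; substrate b-H3K9 500 nM; cofactor SAM 20 uM; 2 h RT reaction; compounds tested as titrations in qHTS with 15 min preincubation.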
JMJD2A Tudor – blocks the human JMJD2A Tudor domain; O75164; AlphaScreen JMJD2A-Tudor / H3K4me3 peptide binding; Potency, µM (highest dose often 114 µM), without a hit: top-dose activity change, negative = inhibition, actives largely listed as inhibitors; hit rate 4.4% among 390,000; note: potency is the fitted concentration of half-maximal effect; % is set by controls: 0 for no effect and ±100 for the full control effect; nearly all actives have a fitted effect of over 50% in size
HP1b binding inh – HP1-beta chromodomain-methylated histone interaction inhibition | AlphaScreen HP1-beta / biotin-H3K9me3 peptide binding | P83916 | Potency, µM (series often up to 114 µM), without a hit: at the highest dose activity change, negative = inhibition, actives largely listed as inhibitors | AID 540317 | hit rate 0.56% among 390,000; note: potency is the fitted concentration of half-maximal effect; nearly all actives have a fitted effect of over 70% in size
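HP1-beta protein (50 nM final) preincubated 30 min at room temperature with biotinylated H3(1-18)K9me3 peptide (50 nM) in PBS pH 7.4, 0.01% Tween-20, then compound added for 30 min. AlphaScreen streptavidin donor/nickel chelate acceptor beads (10 ug/mL final), 30 min dark, luminescence read.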
BAZ2B block – inhibitors of human BAZ2B bromodomain. Potency, µM (top dose mostly 114 µM), without a hit: top-dose activity change, negative = inhibition, hits mostly inhibitors. Q9UIF8. AlphaScreen BAZ2B-H3K14Ac peptide displacement. hit rate 4.4% among 360,000; note: potency is the fitted concentration of half-maximal effect; % is set by controls: 0 for no effect and ±100 for the full control effect; nearly all actives have a fitted effect of over 60% in size
Target sequence (Q9UIF8 whole entry, looked up): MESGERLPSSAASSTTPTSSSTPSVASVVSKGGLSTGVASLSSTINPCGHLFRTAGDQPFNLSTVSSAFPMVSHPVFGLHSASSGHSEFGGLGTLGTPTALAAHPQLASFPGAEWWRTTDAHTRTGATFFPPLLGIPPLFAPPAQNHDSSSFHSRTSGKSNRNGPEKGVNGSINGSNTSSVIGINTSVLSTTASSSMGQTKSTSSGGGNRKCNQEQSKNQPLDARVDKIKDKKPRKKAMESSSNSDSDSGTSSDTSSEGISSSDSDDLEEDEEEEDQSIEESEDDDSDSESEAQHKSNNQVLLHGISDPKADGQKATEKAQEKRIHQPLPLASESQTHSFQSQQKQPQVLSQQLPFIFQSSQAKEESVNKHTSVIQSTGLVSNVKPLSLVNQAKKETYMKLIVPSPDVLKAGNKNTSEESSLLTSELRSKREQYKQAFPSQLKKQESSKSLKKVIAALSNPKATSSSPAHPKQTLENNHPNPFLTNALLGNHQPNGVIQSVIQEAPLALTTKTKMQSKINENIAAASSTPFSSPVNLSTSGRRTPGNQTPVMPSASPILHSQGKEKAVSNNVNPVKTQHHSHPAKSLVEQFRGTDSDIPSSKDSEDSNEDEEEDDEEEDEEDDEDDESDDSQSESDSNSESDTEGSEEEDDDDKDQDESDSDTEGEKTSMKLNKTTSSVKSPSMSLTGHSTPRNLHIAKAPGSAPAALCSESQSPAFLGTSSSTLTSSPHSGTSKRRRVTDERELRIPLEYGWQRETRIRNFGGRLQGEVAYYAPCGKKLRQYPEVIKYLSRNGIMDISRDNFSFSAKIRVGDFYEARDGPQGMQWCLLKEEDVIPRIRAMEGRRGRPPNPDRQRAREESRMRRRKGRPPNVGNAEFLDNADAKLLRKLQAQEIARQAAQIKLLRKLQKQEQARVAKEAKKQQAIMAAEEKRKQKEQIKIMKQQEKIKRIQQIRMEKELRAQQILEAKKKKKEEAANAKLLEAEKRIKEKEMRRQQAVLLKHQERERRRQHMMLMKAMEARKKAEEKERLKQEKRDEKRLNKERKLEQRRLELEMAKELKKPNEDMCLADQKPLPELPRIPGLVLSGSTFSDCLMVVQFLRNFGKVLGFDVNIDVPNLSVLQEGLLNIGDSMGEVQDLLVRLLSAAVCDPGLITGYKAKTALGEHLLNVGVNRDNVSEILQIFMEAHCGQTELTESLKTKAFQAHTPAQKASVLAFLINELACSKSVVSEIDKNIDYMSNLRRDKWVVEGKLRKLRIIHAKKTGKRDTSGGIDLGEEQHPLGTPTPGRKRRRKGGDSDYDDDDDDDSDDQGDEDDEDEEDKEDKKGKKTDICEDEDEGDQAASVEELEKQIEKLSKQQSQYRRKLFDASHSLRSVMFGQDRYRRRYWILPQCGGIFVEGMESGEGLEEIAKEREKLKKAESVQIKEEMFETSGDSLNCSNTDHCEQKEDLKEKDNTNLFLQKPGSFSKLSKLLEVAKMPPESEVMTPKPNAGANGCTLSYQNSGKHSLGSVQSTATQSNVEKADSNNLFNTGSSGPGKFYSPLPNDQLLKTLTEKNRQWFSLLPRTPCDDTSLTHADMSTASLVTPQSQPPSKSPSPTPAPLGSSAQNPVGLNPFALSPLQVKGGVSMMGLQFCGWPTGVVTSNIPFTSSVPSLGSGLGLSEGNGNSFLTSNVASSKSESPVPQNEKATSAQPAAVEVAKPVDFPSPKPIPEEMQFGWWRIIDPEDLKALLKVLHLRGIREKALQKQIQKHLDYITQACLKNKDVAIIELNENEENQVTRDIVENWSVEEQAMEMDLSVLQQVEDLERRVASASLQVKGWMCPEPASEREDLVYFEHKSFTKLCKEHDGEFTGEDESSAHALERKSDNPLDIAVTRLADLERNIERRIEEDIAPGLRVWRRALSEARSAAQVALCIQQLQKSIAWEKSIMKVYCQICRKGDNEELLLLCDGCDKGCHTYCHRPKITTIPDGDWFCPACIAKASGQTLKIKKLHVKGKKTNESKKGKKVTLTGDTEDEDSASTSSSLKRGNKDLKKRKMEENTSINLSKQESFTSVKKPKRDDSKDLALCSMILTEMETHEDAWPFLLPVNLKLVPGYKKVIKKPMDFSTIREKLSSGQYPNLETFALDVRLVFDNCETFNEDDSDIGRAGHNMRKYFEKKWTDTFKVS
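AlphaScreen displacement of biotin-H3(5-23)K14Ac peptide (50 nM final) from BAZ2B (50 nM final) in PBS pH 7.4, 0.01% Tween-20; complex preformed 30 min RT, then compounds (top 110 uM) 30 min RT, beads 20 min dark.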
CtBP-E1A blk – inhibitors of CtBP/E1A interaction | AlphaScreen GST-E1A/His-CtBP binding, 1536-well; active compounds read low | activity change, % (test concentration not listed) | hit rate 0.49% among 340,000; in the data active = activity change below about -65%; inconclusive = mostly about -30% to -63%; note: % is set by controls: 0 for no effect and ±100 for the full control effect
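Homogeneous bead-based format: GST-tagged E1A captured on glutathione donor beads, His-tagged CtBP on nickel acceptor beads; compounds precede bead addition by 2 h at 37 °C.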
Six1-Eya2 blk – blocks human Six1 binding to Eya2. activity change, % (concentration not given with the values). hit rate 0.56% among 360,000. AlphaScreen GST-Six1/His-Eya2 binding, biochemical; active compounds read low. Q15475+O00167; in the data active = activity change below about -65%; inconclusive = mostly about -30% to -63%; note: % is set by controls: 0 for no effect and ±100 for the full control effect
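GST-Six1 + His-Eya2 (5X stock: 250/500 nM); Tris pH 8.0, 300 mM NaCl, 0.05% BSA, 0.02% Tween 20; GSH donor/Ni acceptor beads; 1 h 37 °C dark; AlphaScreen readout.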
Active calls of the source: *; [ ] = remark or other dose. A selection: hits, their analogues and other compounds. The true share with any hit is near 10%. Unless noted, calls come from the whole dose curve; as a rule, active = well fitted inhibition curve with a large enough effect; inconclusive = small, poorly fitted or top-dose-only effect; inactive = no such curve, though single readings can be large or run the other way.

`CCN(CC)c1ccc(NC(=O)C2CCCC2)cc1` gave G9a inh 45µM*, JMJD2A Tudor inconclusive, HP1b binding inh -19%, BAZ2B block inconclusive, CtBP-E1A blk -13 and Six1-Eya2 blk -15.
COc1ccc(C(=O)NC(=S)N2CCN(C)CC2)cc1Br was read as G9a inh 45µM*, JMJD2A Tudor -7%, HP1b binding inh 29%, BAZ2B block -26% and Six1-Eya2 blk 4.
`CCOc1cc(/C=N/NC(=O)c2c(-c3ccccc3)noc2C)ccc1O` gave G9a inh 28%, JMJD2A Tudor -3%, HP1b binding inh 42%, BAZ2B block 7%, CtBP-E1A blk -4 and Six1-Eya2 blk -16.
Screening O=C(COC(=O)c1ccc(-c2ccc([N+](=O)[O-])cc2)o1)NC(=O)NC12CC3CC(CC(C3)C1)C2 returned G9a inh inconclusive, JMJD2A Tudor inconclusive, HP1b binding inh inconclusive, BAZ2B block inconclusive, CtBP-E1A blk inconclusive and Six1-Eya2 blk -27.
`Cc1ccc(S(=O)(=O)c2nc(-c3ccccc3)oc2N2CCCC2)cc1` gave G9a inh 1.3µM*, JMJD2A Tudor 28µM*, HP1b binding inh inconclusive, BAZ2B block inconclusive, CtBP-E1A blk 8 and Six1-Eya2 blk 2.
Screening Nc1c2c(=O)[nH]c(O)cc2nn1-c1ccccc1 returned JMJD2A Tudor -16%, HP1b binding inh 4%[57 µM], CtBP-E1A blk -66* and Six1-Eya2 blk 7.
Screening CCCCNC(=O)c1nc(C2CCN(S(=O)(=O)c3cccc(C(F)(F)F)c3)CC2)oc1-c1ccccc1 returned CtBP-E1A blk 13 and Six1-Eya2 blk 13.
For O=C(NCc1cccs1)c1ccc(Cn2c(SCc3ccccc3)nc3cccnc32)cc1 the results were G9a inh -23%[59 µM], JMJD2A Tudor -27%, HP1b binding inh 6% and BAZ2B block -7%.
Screening COc1cccc(CNC(=O)COC(=O)c2ccc(S(C)(=O)=O)c([N+](=O)[O-])c2)c1 returned JMJD2A Tudor -4% and HP1b binding inh 64%.
For Cc1sc2nc3ccc(NCc4ccco4)nn3c(=O)c2c1C the results were G9a inh 18µM*, JMJD2A Tudor -32%, HP1b binding inh 73%, BAZ2B block -7%, CtBP-E1A blk inconclusive and Six1-Eya2 blk -66*.
`O=C(O)c1cc(=O)c2cccc(O)c2[nH]1` gave G9a inh -33%[2.33 µM], JMJD2A Tudor 28µM* and HP1b binding inh 49%.
`COc1ccc(N2CCN(C(=O)CCc3ccc(S(=O)(=O)NCC(C)C)cc3)CC2)cc1` gave G9a inh 7.1µM*, JMJD2A Tudor -32%, HP1b binding inh -10%, BAZ2B block -35%, CtBP-E1A blk -4 and Six1-Eya2 blk -6.
For COc1ccc(NC(=O)N2CC[C@@]3(CCCNC3)C2)cc1 the results were G9a inh -20%[12.7 µM].
Screening CCOC(=O)/C(=N/Nc1ccccc1)N1CCCc2ccccc21 returned G9a inh inconclusive, JMJD2A Tudor -22%, HP1b binding inh 12%, BAZ2B block inconclusive, CtBP-E1A blk -26 and Six1-Eya2 blk -8.
For Cc1ccccc1-c1cc2nc(NCCN3CCNC3=O)n(C)c(=O)c2s1 the results were CtBP-E1A blk -20 and Six1-Eya2 blk -27.
`CCOc1cc(/C=C/C(=O)OCC(=O)NCc2ccco2)cc(Cl)c1OC` gave G9a inh 50µM*, JMJD2A Tudor inconclusive, HP1b binding inh -14%, BAZ2B block inconclusive, CtBP-E1A blk inconclusive and Six1-Eya2 blk -10.
For O=C(O)CSC1=NC(=Nc2ccc(Cl)cc2)C2(CCCCC2)N1c1cccc(C(=O)O)c1 the results were G9a inh 4.5µM*, JMJD2A Tudor 22µM*, HP1b binding inh inconclusive, BAZ2B block inconclusive, CtBP-E1A blk 2 and Six1-Eya2 blk 10.
